Measurements as given in PubChem BioAssay.
Calls of active or inactive are those of the source. How the calls were made is not given here.

molecular target: Pantothenate synthetase (Mycobacterium tuberculosis (strain ATCC 25618 / H37Rv)) (UniProt P9WIL5); test: Recombinant Mtb pantothenate synthetase (PanC) inhibitors, coupled enzyme, confirmatory (AID 375); settings: coupled enzyme assay; at 10 µM, stronger effect = higher value;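 further: 0% = full reaction with vehicle and 100% = no enzyme background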
Sequence (P9WIL5 whole entry, looked up): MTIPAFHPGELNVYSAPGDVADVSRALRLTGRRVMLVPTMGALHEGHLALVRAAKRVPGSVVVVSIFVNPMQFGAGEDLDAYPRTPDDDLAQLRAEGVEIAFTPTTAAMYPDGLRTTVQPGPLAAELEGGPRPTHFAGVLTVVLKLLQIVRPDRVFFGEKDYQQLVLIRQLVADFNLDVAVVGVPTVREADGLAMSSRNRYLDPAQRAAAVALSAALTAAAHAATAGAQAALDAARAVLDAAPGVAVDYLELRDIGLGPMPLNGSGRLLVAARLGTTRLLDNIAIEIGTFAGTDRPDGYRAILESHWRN

Row | SMILES | inhibition
1 | COc1cc2c(cc1OC)CN(C(=O)CSc1nc3[nH]ncc3c(=O)n1-c1ccccc1)CC2 | 2% (inactive)
2 | CCC(C)NC(=O)C1c2cc(OC)c(OC)cc2C(=O)N(C)C1c1ccc(OC)cc1 (stereo not drawn) | 0% (inactive)
3 | CC(=O)Nc1ccccc1O | 9% (inactive)
4 | COc1ccc(OCCCC(=O)Nc2ccc3c(c2)OCCO3)cc1 | 4% (inactive)
5 | COc1ccc(Cn2c(CCCO)nc3ccccc32)cc1OC | 0% (inactive)
6 | Cc1ccc(-c2[nH]nc3c2C(c2ccoc2)C(C#N)=C(N)O3)cc1C (stereo not drawn) | 0% (inactive)
7 | COc1ccc(/C=N/n2c(SC)nnc2-c2ccccc2)cc1C | 0% (inactive)
8 | CC(=O)Nc1nc(C)c(-c2csc(Nc3ccc(O)cc3)n2)s1 | 0% (inactive)
9 | COc1ccc(Cn2c(=O)[nH]c3cc(C(=O)NCCCN4CCCC4)ccc3c2=O)cc1 | 5% (inactive)
10 | CN1CCc2c(sc3c2c(=O)n(-c2cccc(Cl)c2)c2nncn32)C1 | 0% (inactive)
11 | COC(=O)N1CC(c2ccccc2)CC1=O (stereo not drawn) | 4% (inactive)
12 | Cc1ccc(NC(=O)c2ccco2)c(NC(=O)CN2C(=O)c3ccccc3C2=O)c1 | 7% (inactive)
13 | S=C(NCC1CCCO1)n1nnc2ccccc21 (stereo not drawn) | 6% (inactive)
14 | O=C1c2ccccc2C(=O)N1Cc1nc2ccccc2c(=O)n1CCN1CCOCC1 | 1% (inactive)
15 | CC(=O)c1ccc(OC(=O)c2cccs2)cc1 | 0% (inactive)
16 | Cc1cc(C(=O)Nc2c(F)cc(F)cc2Br)no1 | 0% (inactive)
17 | COc1cccc(Nc2nc(=O)[nH]nc2C)c1 | 8% (inactive)
18 | CCOC(=O)N1CCN(C(=O)Cn2ncn3nc(-c4cccs4)cc3c2=O)CC1 | 0% (inactive)
